The supplement of paper PMC4954754
± gives the uncertainty stated by the source.

Tested on: HEK293T-Rex XBP1-RLuc
Test: XBP1-RLuc splicing reporter activation, triplicate, relative to 500 nM thapsigargin (% of thapsigargin); higher = stronger IRE1/XBP1s reporter activation
Conditions: 6.8 µM; 18 h; screen: confirmation
Procedure: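 HEK293T-Rex cells stably expressing the ERSE-firefly luciferase (BiP promoter, ATF6-preferring) or XBP1-splicing Renilla luciferase (IRE1/XBP1s) reporter, 1536-well plates, compound at 6.8 µM for 18 hr at 37 °C; luminescence read […] and expressed as % activation = 100*(compound - median DMSO)/(median 500 nM thapsigargin - median DMSO). Primary screen was single-pass; confirmation screen in triplicate (mean ± SD).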

Row | SMILES | XBP1-RLuc splicing reporter activation
1 | Cc1ccc2nc(NC(=O)c3cccc4ccccc34)sc2c1 | 4.94 ± 1.5
2 | Oc1ccc(-c2csc(-c3cccnc3)n2)cc1O | 15.2 ± 0.9
3 | Cc1ccn2cc(-c3ccc(O)c(O)c3)nc2c1 | 17.8 ± 5
4 | Cc1ccc(NC(=O)/C=C/c2ccco2)nc1 | 5.22 ± 0.94
5 | CC(=O)c1cccc(Nc2nc(-c3ccc(O)c(O)c3)cs2)c1 | 21.8 ± 1.3
6 | COc1ccccc1-c1nnc(Nc2nc3c(OC)cccc3s2)o1 | 10.2 ± 1
7 | Nc1nc(Nc2ccccc2)cc(-c2ccccc2)n1 | 1.44 ± 0.87
8 | Nc1nc(Nc2ccc(Cl)cc2)nc2ccccc12 | 8.65 ± 0.74
9 | Nc1ccccc1NC(=O)c1ccc(C(=O)Nc2ccccc2N)cc1 | 4.04 ± 0.55
10 | Cc1ccc2c(N)c(C(=O)c3ccc4c(c3)OCO4)sc2n1 | 5.3 ± 0.72
11 | COc1ccccc1OCC(=O)Nc1cc(C)ccc1O | 19.6 ± 1.9
12 | N#Cc1c(NC(=O)c2cnccn2)sc2c1CCCC2 | 2.98 ± 3.5
13 | Nc1ccc2sc(-c3cc(Cl)c(N)c(Cl)c3)nc2c1 | 10.16 ± 0.093
14 | O=C(COC(=O)c1cc(O)c(O)c(O)c1)Nc1ccc(Br)cc1F | 20.18 ± 0.15
15 | O=C1NC(=Nc2ccc(F)cc2)S/C1=C\c1ccc(O)c(O)c1 | 17.4 ± 1.8
16 | COc1ccc(-c2cc(C(=O)Nc3cc(C)ccc3O)on2)cc1OC | 10.9 ± 1.2
17 | CN(C)/C=N/C1=C(C#N)C(c2ccc3c(c2)OCO3)c2ccc3ccccc3c2O1 (stereo not given) | 1.3 ± 3.6
18 | COc1ccc(Nc2nccn3c(-c4ccsc4)cnc23)cn1 | 3.91 ± 0.5
19 | CCCCCOc1ccc(N/C(N)=N/c2nc(C)cc(C)n2)cc1 | 159 ± 6.3
20 | Cc1cc(C)c(OCC(=O)N/N=C/c2ccc(O)c(O)c2)c(Br)c1 | 17.1 ± 1.1

Row | SMILES | XBP1-RLuc splicing reporter activation
21 | COc1ccc(/C=N/c2sc3c(c2C(N)=O)CCCC3)cc1 | 2.45 ± 0.41
22 | CC(C)CC(c1nnnn1C1CCCC1)N1CCN(C(=O)c2ccco2)CC1 (stereo not given) | 10.6 ± 2.2
23 | O=c1[nH]c(COc2ccccc2)nc2sc3c(c12)CCCC3 | 4.82 ± 0.69
24 | COc1ccccc1/C=N/Nc1nc(-c2ccccc2)cc(=O)[nH]1 | 7.58 ± 1.9
25 | O=C(NCCc1ccc(O)cc1)c1ccc2nc(-c3csc4ccccc34)sc2c1 | 18.8 ± 1.8
26 | CCOc1cc(C2C(C(=O)OC3CCCCC3)=C(C)NC3=C2C(=O)CC(c2ccc(OC)cc2)C3)cc(Br)c1O (stereo not given) | 18.5 ± 2.8
27 | O=C(CCc1ccccc1)Nc1ccc(Cl)cn1 | 0.292 ± 0.79
28 | O=[N+]([O-])c1ccc(/C=C/c2ccc(O)cc2)cc1 | 19.2 ± 1.3
29 | Cc1ccc(-c2csc(Nc3ccc(O)cc3)n2)cc1 | 21.3 ± 2.7
30 | Nc1ccc(-c2nc3cc(N)c(Cl)cc3[nH]2)cc1 | 16 ± 1
31 | NC(=O)c1c(NC(=O)COc2ccccc2)sc2c1CCC2 | -0.209 ± 0.99
32 | CCCCCCc1ccc(-c2ncc(N)cn2)cc1 | 12.9 ± 0.42
33 | CCN(CC)c1ccc(NC(=O)c2cccc(OC)c2)cc1 | 0.922 ± 1.9
34 | Cc1ccc(O)c(NC(=O)c2cc(CC(C)C)on2)c1 | 30.2 ± 2.4
35 | COCCNC(=O)c1cc(-c2cccs2)on1 | 6.38 ± 1.2
36 | CCOc1cccc(C(=O)Nc2ccc(Br)cn2)c1 | 2.81 ± 1.5
37 | COc1ccc(/C=C(\C#N)c2nc3ccccc3n2C)cc1 | -0.499 ± 0.016
38 | Oc1ccc(-c2cnc3c(Nc4ccc5[nH]ccc5c4)nccn23)cc1 | 39.2 ± 1.5
39 | O=C1N/C(=C/c2ccc(O)cc2)C(=O)N1c1cccc(Cl)c1 | 61.1 ± 1.4
40 | CC(=O)N1CCc2c([nH]c3ccccc23)C12CCN(CCCOc1ccccc1)CC2 | 65.9 ± 4
